Reference: ChEMBL document CHEMBL3988442, “University of Dundee, Small-Polar-MMV Screening Library” (2021)

Legend:
[1] = target: T1, Aspartate--tRNA(Asp/Asn) ligase (Mycobacterium tuberculosis (strain ATCC 25618 / H37Rv)) (UniProt P9WFW3); assay: Assay for Asp RNA synthetase-1 from Mycobacterium tuberculosis; format: functional; set-up: scale not given: direction of the effect not stated beside the values; conditions: 30 µM; further: in the data most compounds retested in dose-response had high values
T1 sequence (whole entry): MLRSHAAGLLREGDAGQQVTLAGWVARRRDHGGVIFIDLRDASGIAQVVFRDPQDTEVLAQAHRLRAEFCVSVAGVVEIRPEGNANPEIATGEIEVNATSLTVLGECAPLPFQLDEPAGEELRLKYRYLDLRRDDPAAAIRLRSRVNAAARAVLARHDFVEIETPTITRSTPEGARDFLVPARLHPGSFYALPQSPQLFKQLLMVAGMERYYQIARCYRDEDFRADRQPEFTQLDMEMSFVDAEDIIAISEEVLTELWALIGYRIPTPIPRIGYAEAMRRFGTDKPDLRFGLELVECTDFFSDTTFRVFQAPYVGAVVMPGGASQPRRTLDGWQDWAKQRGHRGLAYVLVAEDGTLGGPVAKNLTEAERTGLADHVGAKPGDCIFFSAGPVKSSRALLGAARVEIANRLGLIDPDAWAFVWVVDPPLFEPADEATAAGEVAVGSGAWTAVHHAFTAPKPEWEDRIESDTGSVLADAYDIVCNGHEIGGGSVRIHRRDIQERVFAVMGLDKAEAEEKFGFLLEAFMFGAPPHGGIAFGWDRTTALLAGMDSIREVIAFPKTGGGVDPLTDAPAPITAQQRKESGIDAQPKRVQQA

[2] = target: Shiga toxin 2 (Escherichia coli O157:H7) (UniProt P09385+P09386); assay: E. coli 0.157:H7 Shiga Toxin SOP - stx2 screening assay; format: functional; set-up: scale not given: direction of the effect not stated beside the values; conditions: 30 µM

SMILES | Percent Effect [1] [%] | Percent Effect [2] [%]
CC(NC(=O)N1CCC(n2cncn2)CC1)c1ccc(F)cc1F (stereo not given) | -3.4 | 7.64
c1ccc(C(OCCNC2CCc3ncnn3C2)c2ccccc2)cc1 (stereo not given) | 2.94 | -14.7
COC[C@@]12CC[C@@H](N3CCOCC3)C[C@H]1CCN(c1ncccn1)C2 | -4.45 | 17.6
Cc1nc2c(c(NC3CC3)n1)CCN(C(=O)C(C)(C)O)CC2 | 3.74 | -3.14
Cc1noc(C)c1CN(C)CCC(=O)N1CCc2sccc2C1 | 5.92 | -16
Cc1ccc(C(=O)NCCCNS(C)(=O)=O)c(=O)[nH]1 | -3.45 | -17.7
O=C(Cc1n[nH]c2ccccc12)N1CCC(Nc2cccnn2)CC1 | 2.78 | -16.9
Cc1ccc(CC2CCCN2CC(=O)NCc2cccnc2)cc1 (stereo not given) | 0.509 | 16.7
CN1CCN(C(=O)c2cccc(OCc3cscn3)c2)CC1 | 0.522 | -26.5
COCCc1noc(CN2CCCC2Cn2cc(C)cn2)n1 (stereo not given) | -2.48 | -2.29
CC(C)(C#N)C(=O)N1CCCC(c2cc(C(F)(F)F)[nH]n2)C1 (stereo not given) | -1.34 | -11.7
N#CCCCS(=O)(=O)N1CCCC1CC(=O)c1cccs1 (stereo not given) | 0.747 | 12
CC(C)(C)C(=O)NCCn1ccc(-c2ccncc2)n1 | -3.08 | -20
COc1ccc(CN(Cc2cncn2C)CC2CCCO2)cc1OC (stereo not given) | 4.27 | 10.9
COc1ccc(CN2C[C@@H]3COC[C@]3(CN(C)C)C2)cc1 | 2.52 | 3.85
CC(NC(=O)N(C)Cc1ccsc1)c1ccc2c(c1)NC(=O)CO2 (stereo not given) | -2.41 | 18.1
CN(C)C(=O)N1C[C@@H]2CC[C@H](C1)N(Cc1ccc3nsnc3c1)C2 | 6.27 | -56.9
Cc1cccc(-c2nc(CN(Cc3cccs3)CC3CCCO3)no2)c1 (stereo not given) | -0.626 | -5.45
CC(C)c1nc(C(=O)NCCn2ccnc2)nn1-c1cccc(F)c1 | -3.06 | 32.1
Cc1nn(C)c(C)c1NC(=O)CCn1ncc2c(C)cccc21 | 10.1 | -31.5
COC(C(=O)N1CCN(c2cccc(Cl)c2)C(=O)C1)c1ccccc1 (stereo not given) | 0.0112 | -0.212
O=C(Nc1nccs1)NC1CCN(Cc2ccccc2)C1 (stereo not given) | -1.92 | -17.1
Cc1nnc([C@@H]2CC[C@@H]3[C@@H](CCN3S(=O)(=O)c3cccnc3)O2)o1 | 7.29 | 8.32

SMILES | Percent Effect [1] [%] | Percent Effect [2] [%]
Cc1nnc(N2CCC(CN(C)C(C)C)CC2)c(C#N)c1C | -0.173 | -25
CS(=O)(=O)N1CCCC12CCCN(S(=O)(=O)c1cc(F)cc(F)c1)C2 (stereo not given) | -0.24 | 2.89
CCc1cnc(CN2CCCC2c2noc(C3CC3)n2)o1 (stereo not given) | 2.19 | 19.7
NC(=O)C1(c2cnccn2)CCCN1Cc1cc2ccccc2o1 (stereo not given) | 3.17 | 11.4
CN1CC(=O)N(c2cnn(C)c2)CC12CCN(C(=O)c1ccsc1)C2 (stereo not given) | 0.595 | -1.99
Fc1ccc2c(c1)C(NCc1nnc3n1CCCCC3)CCCO2 (stereo not given) | -3.62 | -12.2
Cc1cccc(CN2CCc3c(nc(N4CCC(C)CC4)[nH]c3=O)C2)n1 | -2.78 | 10.7
COc1ccc(CN2CCn3c(CNS(C)(=O)=O)nnc3C2)cc1 | 1.39 | -6.04
CC(C(=O)NCCN1CCCCCC1)n1cncn1 (stereo not given) | -4.21 | -27.3
Cc1cnn(CCC(=O)N2CCN(c3nc(C)cs3)CC2)c1 | -4.11 | -15.5
COC1COC2(CCN(Cc3ccccc3Cl)CC2)C1 (stereo not given) | 3.77 | -11.8
Cc1cccc(-c2noc(CN3CCCC(Cn4cncn4)C3)n2)c1 (stereo not given) | -2.23 | -1.3
Cc1noc(C)c1CN1CC2(CCN(C(=O)c3cscn3)CC2)CC1=O | 6.36 | -13.6
COc1cnc(C2(O)CCN(C(=O)c3cccnc3)CC2)c(OC)n1 | 0.313 | 17.2
Cn1cc(CN2CCC3(CC(=O)N(c4ccc5c(c4)OCO5)C3)C2)cn1 (stereo not given) | 2.85 | -15.8
CCN1CCN(S(=O)(=O)c2cc(Cl)c(Cl)cc2C)CC1 | -2.76 | -10.7
Fc1ccc(CN2CCCC(c3nnc(-c4cnccn4)o3)C2)cc1F (stereo not given) | 2.55 | -5.16
CC1c2ncc(CN3CCN(C)CC3)n2CCN1Cc1cccnc1 (stereo not given) | 1.75 | -23.1
Cc1nn(C)c(C)c1-c1cncc(C2CCN(S(C)(=O)=O)CC2)n1 | -2.63 | -8.32
COC[C@@H]1CC[C@H]2[C@H](CCN2C(=O)c2ccncc2F)O1 | 3.94 | 7.83
O=C1N(c2ccc(Br)cc2)Cc2nc(=O)[nH]n21 | -4.79 | -34.3
CN(CC(=O)N1CCC(Oc2ccccc2)CC1)c1cnccn1 | 0.175 | -7.36
